# Values quoted from earlier work, collected in PubChem BioAssay AID977608.
# Hit rate of the full screen: of about 4,300 compounds, about 4,300 (100%) were called active. Cut-off not given; nearly all actives show IC50 up to about 1400 µM. So high a share suggests a set chosen from earlier hits. The list shows a part of the results. Where a SMILES comes first, the peptide text is derived from it. Square brackets hold non-standard residues; d marks the D form. Peptide text beside a SMILES is read from it. * marks the point of attachment. Orn(CH(NH2)2) = NC(N)NCCC[C@H](N)C(=O)O; Abu = CC[C@H](N)C(=O)O; Dap = NC[C@H](N)C(=O)O; Propionyl = CCC(=O)*
# Experiment: protein-ligand inhibition affinities from structures – PDB-derived complexes (AID 977608)
compound,measurement,setting,value
CCC(=O)NC[C@H](NC(=O)[C@@H](NC(=O)[C@@H]1CCCN1C(=O)[C@H](CCCNC(N)N)NC(=O)[C@H](CC(C)C)NC(=O)[C@@H](N)CCCCN)C(C)C)C(=O)N[C@@H](CCSC)C(=O)N[C@H](C(=O)N[C@@H](CCCNC(N)N)C(=O)N1CCC[C@H]1C(=O)N[C@@H](Cc1c[nH]c2ccccc12)C(=O)N[C@H](C(=O)N[C@@H](CCCNC(N)N)C(=O)O)C(C)C)C(C)C (H-KL[Orn(CH(NH2)2)]PV[Dap](Propionyl)MV[Orn(CH(NH2)2)]PWV[Orn(CH(NH2)2)]-OH),IC50,"literature IC50, protein: E3 ubiquitin-protein ligase SIAH1 (T156C mutation), PDB entry 4i7c",0.006 µM (active)
CC[C@H](NC(=O)[C@@H](NC(=O)[C@@H]1CCCN1C(=O)[C@H](CCCNC(N)N)NC(=O)[C@@H](N)CC(C)C)C(C)C)C(=O)N[C@@H](CCSC)C(=O)N[C@H](C(=O)N[C@@H](CCCNC(N)N)C(=O)N1CCC[C@H]1C(=O)N[C@H](C(=O)N[C@H](C(=O)O)C(C)C)[C@@H](C)O)C(C)C (H-L[Orn(CH(NH2)2)]PV[Abu]MV[Orn(CH(NH2)2)]PTV-OH),IC50,"literature IC50, protein: E3 ubiquitin-protein ligase SIAH1, PDB entry 4i7b",2 µM (active)
CC(C)C[C@H](NC(=O)[C@H](CC(C)C)NC(=O)[C@H](CC(C)C)NC(=O)[C@H](CCCCN)NC(=O)[C@H](CCCCN)NC(=O)[C@H](CC(C)C)NC(=O)[C@H](CC(C)C)NC(=O)[C@H](CO)NC(=O)[C@@H]1CCCN1)C(=O)N[C@@H](C)C(=O)N1CCC[C@H]1C(=O)N[C@@H](C)C=O (H-PSLLKKLLLAPA-aldehyde),IC50,"literature IC50, protein: PPARgama, PDB entry 3cs8",1.7 µM (active)
CC(C)C[C@H](NC(=O)[C@@H](O)CC(=O)O)C(=O)NCCCCNC(N)N,IC50,"literature IC50, protein: Streptopain, PDB entry 4d8e",0.098 µM (active)
CCC(CC)[C@H](NC(C)=O)[C@@H]1[C@H](O)[C@@H](C(=O)O)C[C@H]1NC(N)N,IC50,"literature IC50, protein: Neuraminidase, PDB entry 4mwv",0.0004 µM (active)
same,IC50,"literature IC50, protein: Neuraminidase, PDB entry 4mx0",0.185 µM (active)
CC(C)Oc1ccc(-c2ccnc(NC([P+](O)(O)O)[P+](O)(O)O)c2)cc1,IC50,"literature IC50, protein: human farnesyl pyrophosphate synthase (FPPS), PDB entry 4h5c",0.028 µM (active)
C[C@H](CC(=O)O)C1NN(C)C2N=C(N)NC(=O)C2C1O (stereo not given in full),IC50,"literature IC50, protein: Dihydropteroate Synthase, PDB entry 4d9p",145 µM (active)
COc1ccc(C(=O)CCC(=O)O)c(O)c1,IC50,"literature IC50, protein: Orotidine 5'-phosphate decarboxylase, PDB entry 3vi2",170 µM (active)
CN1CCN(c2ccc(-c3ccncc3-c3cc(F)c(O)c(F)c3)cc2)CC1,IC50,"literature IC50, protein: Ribosomal protein S6 kinase alpha-3 RSK2, PDB entry 4nus",0.005 µM (active)
CCCn1cnc2c1c(=O)n(CCCCC(C)=O)c(=O)n2C,IC50,"literature IC50, protein: Chitinase A(W275G mutant), PDB entry 3as2",360 µM (active)
CC[C@H](C)[C@H](NC(C)=O)C(=O)N[C@@H](Cc1ccc(O)cc1)C(=O)N[C@@H](Cc1ccc(O)cc1)[P+](O)(O)O,IC50,"literature IC50, protein: Human testis angiotensin converting enzyme, PDB entry 4bzr",0.025 µM (active)
O=C(NCc1cccc(O)c1)Nc1nc(-c2ccncc2)cs1,IC50,"literature IC50, protein: Rho-associated protein kinase 1, PDB entry 3twj",0.0145 µM (active)
C[C@@H]1COC[C@@H](C)[N+]1=C1CC(=O)N2CC[C@@H](C(F)(F)F)[N+](Cc3ccc(Cl)s3)=C2N1,IC50,"literature IC50, protein: PHOSPHATIDYLINOSITOL 3-KINASE CATALYTIC SUBUNIT TYPE 3 Vsp34, PDB entry 4uwk",0.001 µM (active)
CC(C)OCC[N+]1=C2NC(=[N+]3CCOCC3)CC(=O)N2CC[C@H]1C(F)(F)F,IC50,"literature IC50, protein: PHOSPHATIDYLINOSITOL 3-KINASE CATALYTIC SUBUNIT TYPE 3 Vsp34, PDB entry 4uwg",0.007 µM (active)
O/N=C/c1ccc(O)cc1,IC50,"literature IC50, protein: Macrophage Migration Inhibitory Factor (MIF), PDB entry 2ooz",7 µM (active)
CC(C)[C@H]1[C@H](C(=O)N2CCC[C@H]2C(=O)N(C)C)SC2=N[C@@](C)(c3ccc(Cl)cc3)[C@@H](c3ccc(Cl)cc3)N21,IC50,"literature IC50, protein: E3 ubiquitin-protein ligase Mdm2, PDB entry 3vzv",0.0092 µM (active)
CC(C)C[C@H](N[P+](O)(O)O[C@@H]1O[C@@H](C)[C@H](O)[C@@H](O)[C@H]1O)C(=O)N[C@@H](Cc1c[nH]c2ccccc12)C(=O)O,IC50,"literature IC50, protein: human neutral endopeptidase (Neprilysin), PDB entry 1dmt",0.002 µM (active)
O=C1N=C(c2ccccc2)C=CC1O (stereo not given),IC50,"literature IC50, protein: Polymerase PA, PDB entry 4m5o",0.38 µM (active)
Nc1csc2nccnc12,IC50,"literature IC50, protein: Dengue virus 3 non-structural protein 5, PDB entry 4ctk",10000 µM (active)
O[C@@H]1[C@@H](CO[P+](O)(O)O)O[C@](O)(CO[P+](O)(O)O)[C@H]1O,IC50,"literature IC50, PDB entry 4fxf",6.5 µM (active)
CCN1CCN(C(=O)N[C@@H](C(=O)N[C@H](C(=O)O)[C@H]2N[C@@H](C(=O)O)C(C)(C)S2)c2ccccc2)C(=O)C1=O,IC50,"literature IC50, protein: Penicillin-binding protein 3, PDB entry 4kqq",126 µM (active)
same,IC50,"literature IC50, protein: Penicillin-binding protein 3, PDB entry 4kqr",126 µM (active)
CCN1CCN(C(=O)N[C@@H](C(=O)N[C@H](C=O)[C@@H]2N[C@@H](C(=O)O)C(C)(C)S2)c2ccccc2)C(=O)C1=O,IC50,"literature IC50, protein: Penicillin-binding protein 3, PDB entry 4kqo",0.166 µM (active)
CC(=O)Nc1cc(Oc2ccc3c(ccn3C(=O)Nc3ccc(CN4CCN(C)CC4)c(C(F)(F)F)c3)c2)ncn1,IC50,"literature IC50, protein: Tyrosine-protein kinase JAK2, PDB entry 3ugc",0.947 µM (active)
N#C[C@@H](Cc1cccc(C(=O)c2c[nH]c3ncccc23)c1)C(N)=O,IC50,"literature IC50, protein: Ribosomal protein S6 kinase alpha-3, PDB entry 4jg7",0.12 µM (active)
O=C(N[C@H]1CCCCCCC[C@@H]2C[C@@]2(C(=O)NS(=O)(=O)C2CC2)NC(=O)[C@@H]2C[C@@H](OC(=O)N3CCc4ccccc4C3)CN2C1=O)OC1CCCC1,IC50,"literature IC50, protein: Serine protease NS3, PDB entry 4ktc",0.001 µM (active)
CCCCC[C@H](CC(=O)NO)C(=O)N[C@H](C(=O)N1CCC[C@H]1C(=O)O)C(C)C,IC50,"literature IC50, protein: Peptide Deformylase from Staphylococcus aureus, PDB entry 1q1y",0.02 µM (active)
H-FLNKDLEVDGHFVTM-OH,IC50,"literature IC50, protein: HLA class I histocompatibility antigen, A-2 alpha chain HLA-A*0201, PDB entry 4u6y",0.083 µM (active)
H-GSDARFLRGYHLYA-OH,IC50,"literature IC50, protein: HLA class II histocompatibility antigen, DR alpha chain, PDB entry 4ov5",0.0369 µM (active)
H-MHRVSAALEEANKVFL-OH,IC50,"literature IC50, protein: Maltose ABC transporter periplasmic protein, Nuclear receptor subfamily 0 group B member 2 chimeric construct MBP-SHP, PDB entry 4nuf",5 µM (active)
O=C(Nc1ccccc1N1CCNCC1)c1csc(-n2ncc3ccccc32)n1,IC50,"literature IC50, protein: Serine/threonine-protein kinase Chk1, PDB entry 4hyi",0.003 µM (active)
CN1C(=O)N[C@H](Cc2c[nH]c3c(Cl)cccc23)C1=O,IC50,"literature IC50, protein: Receptor-interacting serine/threonine-protein kinase 1 (C34A, C127A, C233A, C240A mutation), PDB entry 4ith",0.317 µM (active)
CO[C@H]1CCO[C@@]2(C)Oc3c(C)c(=O)c4c(O)c(c5oc6cccc(OCCCCN7CCN(CCn8ccnc8)CC7)c6nc5c4c3C2=O)NC(=O)[C@H](C)CCC[C@H](C)[C@H](O)[C@@H](C)[C@@H](O)[C@@H](C)[C@H](OC(C)=O)[C@@H]1C,IC50,"literature IC50, protein: DNA-directed RNA polymerase subunit alpha, PDB entry 4kn7",0.024 µM (active)
CCN(CC)CCOc1cccc2oc3c4c(O)c5c(=O)c(C)c6c(c5c3nc12)C(=O)[C@@](C)(OCC[C@H](OC)[C@@H](C)[C@@H](OC(C)=O)[C@H](C)[C@H](O)[C@H](C)[C@@H](O)[C@@H](C)CCC[C@@H](C)C(=O)N4)O6,IC50,"literature IC50, protein: DNA-directed RNA polymerase subunit alpha, PDB entry 4kn4",0.057 µM (active)
